Each structure is given as a SMILES string. Activity calls are given as the source filed them.

One experiment deals with Albumin (Bos taurus) (UniProt P02769). Description: compounds binding labelled BSA control protein – biochemical, small-molecule microarray, Alexa647 label, 635/667 nm fluorescence, artefact control for SMM control protein annotation, profiling panel (AID 1118).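 Further: score merges 667 nm emission intensity and signal-to-noise per printed compound spot.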 As to conditions: BSA-A647 binding, fluorescence 635 nm, higher = more signal.
Experiment [1] can be described thus: probe aXIP binding to arrayed compounds – biochemical, NeuroSMM set, 635/667 nm fluorescence, primary screen (AID 1119).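 Further: probe is the protein aXip251-270 applied at 1 µg/mL to compound-printed slides; binding of probe to printed compounds measured as 667 nm fluorescence plus signal to noise.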 To be noted: small-molecule microarray, higher = more signal, called active from +8 up or from −8 down.
Experiment [2] can be described thus: probe aNOTCH3 binding on compound microarray – biochemical, small-molecule microarray, 635/667 nm fluorescence, primary screen (AID 1120).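 Further: probe is a biotin-tagged antibody raised against NOTCH3 rather than NOTCH3 protein; score merges spot fluorescence near 667 nm with spot signal to noise.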 To be noted: higher = more signal.
The nature of experiment [3]: probe aNOTCH2 binding on compound microarray – biochemical, small-molecule microarray, 635/667 nm fluorescence, primary screen (AID 1121).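 Further: score merges feature fluorescence read at 667 nm with its signal to noise.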 As to conditions: higher = more signal.
The target of experiment [4] is Carbonic anhydrase 2 (Homo sapiens) (UniProt P00918). Description: compounds binding carbonic anhydrase 2 – biochemical, small-molecule microarray, Alexa647-labelled CAII, profiling panel (AID 1122). To be noted: CAII-A647 binding fluorescence, higher = more signal.
A short description of experiment [5]: COS7 lysate on small-molecule microarray, probe aHis, 635 nm (AID 1123).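 Further: z-score combines 667nm fluorescence intensity with signal-to-noise per printed compound spot.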 As to conditions: COS7 cell lysate, fluorescence, higher = more signal.
A short description of experiment [6]: probe aLAP1 signal on lysate-treated microarray – cell lysate, small-molecule microarray, COS7 lysate, primary screen (AID 1124).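 Further: lysate comes from COS7 cells expressing LAP1 and is applied at 0.3 µg/mL; score merges spot fluorescence near 667 nm with signal-to-noise over triplicate slides.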 As to conditions: probe aLAP1, fluorescence, higher = more signal.
Another experiment relates to Sam68 (KHDRBS1). The experiment is described as follows: compounds binding KHDRBS1 protein – biochemical, small-molecule microarray, 635 nm fluorescence, primary screen (AID 1125).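 Further: score merges 667 nm channel intensity with signal to noise over triplicate slides.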 To be noted: higher = more signal.
The test system of experiment [7] is Chordin-like protein 2 (CHRDL2). The experiment is described as follows: compounds binding chordin-like 2 – biochemical, small-molecule microarray, 635 nm fluorescence, primary screen (AID 1126).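 Further: printed compound slides probed with Chrdl2 protein at 4 µg/mL for 1 h at 4 C; score merges 667 nm emission intensity with signal to noise over three replicate slides.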 To be noted: fluorescence 635 nm, higher = more signal.
For experiment [8], the target named is Concanavalin-A (Canavalia ensiformis) (UniProt P02866). The experiment is described as follows: compounds binding concanavalin A lectin – biochemical, small-molecule microarray, Alexa647 label, 635 nm, artefact control for SMM control protein annotation, primary screen (AID 1127).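 Further: z combines 667 nm emission intensity with signal-to-noise across three replicate slides.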 To be noted: ConA-A647 binding fluorescence, higher = more signal.
Experiment [9] in a line: compounds binding Alexa647 anti-His antibody – biochemical, small-molecule microarray, 635 nm fluorescence, artefact control for SMM control protein annotation, primary screen (AID 1128).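 Further: score merges feature fluorescence with signal-to-noise for each printed compound spot.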 To be noted: higher = more signal.
Experiment [10] relates to Human papillomavirus type 1a E7 protein (residues 1-88). The experiment is described as follows: HPV1a E7 small-molecule binders, primary screen, biochemical, small-molecule microarray, residues 1-88, 635 nm (AID 1129). To be noted: small-molecule microarray binding, fluorescence 635 nm; higher = more signal.
For experiment [11], the target named is Focal adhesion kinase 1 (Homo sapiens) (UniProt Q05397). Description: PTK2 protein binding on printed compound slides – biochemical, small-molecule microarray, 635/667 nm fluorescence, BSA, DTT, primary screen (AID 1130).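 Further: composite of spot emission at 667 nm and signal to noise over triplicate slides.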 To be noted: 635 nm fluorescence, higher = more signal.
The test system of experiment [12] is Fibrinogen (Alexa647-labelled). Description: Alexa647-fibrinogen binding to printed small molecules – biochemical, small-molecule microarray, 635/667 nm fluorescence, artefact control for SMM control-protein annotation, profiling panel (AID 1131).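 Further: z-score merges 667 nm fluorescence with per-spot signal-to-noise over triplicate slides.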 To be noted: fibrinogen-A647 binding fluorescence, higher = more signal.
The target in experiment [13] is Follistatin (Homo sapiens) (UniProt P19883). Description: FST protein binding to printed compounds – biochemical, small-molecule microarray, 635/667 nm fluorescence, primary screen (AID 1132). As to conditions: 635 nm fluorescence, higher = more signal.
The target in experiment [14] is Fibroblast growth factor 2 (Homo sapiens) (UniProt P09038). The experiment is described as follows: basic fibroblast growth factor binding to printed compounds – biochemical, small-molecule microarray, 635/667 nm fluorescence, primary screen (AID 1133). As to conditions: FGF2, fluorescence 635/667, higher = more signal.
Experiment [15] can be described thus: JC-1 mitochondrial potential readout, lung cancer cells – cell-based, A549, JC-1 fluorescence, basal, 24 h, 100 nL, profiling panel (AID 1138).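 Further: A549 lung adenocarcinoma cells under basal conditions with no added stimulus; test concentration not given here.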 To be noted: higher = more signal.
The next experiment relates to Lefty1. Description: Lefty1 protein binding to printed compounds – biochemical, small-molecule microarray, 635/667 nm fluorescence, primary screen (AID 1139). As to conditions: fluorescence 635/667, higher = more signal.
Experiment [16] deals with wheat germ agglutinin (Triticum aestivum), Alexa647-labelled. The experiment is described as follows: Alexa647-WGA lectin binding to printed small molecules – biochemical, small-molecule microarray, 635/667 nm fluorescence, artefact control for SMM control-protein annotation, profiling panel (AID 1140).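 Further: score merges 667 nm feature emission with signal to noise over triplicate slides.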 As to conditions: WGA-A647 binding, 635 nm fluorescence, higher = more signal.

Experiment [17] concerns the target Luciferin 4-monooxygenase (Photinus pyralis) (UniProt P08659). Description: inhibition of purified Photinus pyralis luciferase – biochemical, luminescence, purified enzyme, 2006 set, primary screen (AID 1141).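 Further: cell-free assay with purified firefly luciferase at 100 ng per well in PBS; test concentration not given here.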 As to conditions: purified firefly luciferase, SteadyGlo luminescence, 30 min; higher = more signal, called active from +8 up or from −8 down.

Luciferin 4-monooxygenase (Photinus pyralis), sequence (P08659 whole entry, looked up): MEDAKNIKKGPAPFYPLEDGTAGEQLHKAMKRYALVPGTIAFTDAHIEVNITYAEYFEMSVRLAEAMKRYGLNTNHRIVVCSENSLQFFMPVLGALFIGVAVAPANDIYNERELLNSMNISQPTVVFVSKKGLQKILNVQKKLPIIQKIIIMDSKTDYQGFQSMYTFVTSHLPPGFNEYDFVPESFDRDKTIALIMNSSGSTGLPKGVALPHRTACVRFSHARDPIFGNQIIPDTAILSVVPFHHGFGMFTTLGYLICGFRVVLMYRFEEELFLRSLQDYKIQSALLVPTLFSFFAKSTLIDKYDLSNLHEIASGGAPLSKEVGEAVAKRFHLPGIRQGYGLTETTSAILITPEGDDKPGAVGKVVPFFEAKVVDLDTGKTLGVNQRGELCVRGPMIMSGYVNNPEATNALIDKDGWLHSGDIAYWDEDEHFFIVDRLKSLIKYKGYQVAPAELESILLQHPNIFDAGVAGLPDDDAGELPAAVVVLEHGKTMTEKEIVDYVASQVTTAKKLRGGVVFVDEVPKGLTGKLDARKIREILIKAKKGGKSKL
Follistatin (Homo sapiens), sequence (P19883 whole entry, looked up): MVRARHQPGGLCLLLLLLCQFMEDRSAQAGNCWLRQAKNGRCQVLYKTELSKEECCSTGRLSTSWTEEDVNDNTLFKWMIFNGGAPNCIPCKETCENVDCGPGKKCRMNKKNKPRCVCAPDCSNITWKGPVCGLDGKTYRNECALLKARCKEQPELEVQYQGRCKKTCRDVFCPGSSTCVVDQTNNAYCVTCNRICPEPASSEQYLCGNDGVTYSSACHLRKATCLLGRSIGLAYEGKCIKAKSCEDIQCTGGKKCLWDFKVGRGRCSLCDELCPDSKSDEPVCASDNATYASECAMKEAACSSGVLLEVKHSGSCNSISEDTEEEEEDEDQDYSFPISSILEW
Focal adhesion kinase 1 (Homo sapiens), sequence (Q05397 whole entry, looked up): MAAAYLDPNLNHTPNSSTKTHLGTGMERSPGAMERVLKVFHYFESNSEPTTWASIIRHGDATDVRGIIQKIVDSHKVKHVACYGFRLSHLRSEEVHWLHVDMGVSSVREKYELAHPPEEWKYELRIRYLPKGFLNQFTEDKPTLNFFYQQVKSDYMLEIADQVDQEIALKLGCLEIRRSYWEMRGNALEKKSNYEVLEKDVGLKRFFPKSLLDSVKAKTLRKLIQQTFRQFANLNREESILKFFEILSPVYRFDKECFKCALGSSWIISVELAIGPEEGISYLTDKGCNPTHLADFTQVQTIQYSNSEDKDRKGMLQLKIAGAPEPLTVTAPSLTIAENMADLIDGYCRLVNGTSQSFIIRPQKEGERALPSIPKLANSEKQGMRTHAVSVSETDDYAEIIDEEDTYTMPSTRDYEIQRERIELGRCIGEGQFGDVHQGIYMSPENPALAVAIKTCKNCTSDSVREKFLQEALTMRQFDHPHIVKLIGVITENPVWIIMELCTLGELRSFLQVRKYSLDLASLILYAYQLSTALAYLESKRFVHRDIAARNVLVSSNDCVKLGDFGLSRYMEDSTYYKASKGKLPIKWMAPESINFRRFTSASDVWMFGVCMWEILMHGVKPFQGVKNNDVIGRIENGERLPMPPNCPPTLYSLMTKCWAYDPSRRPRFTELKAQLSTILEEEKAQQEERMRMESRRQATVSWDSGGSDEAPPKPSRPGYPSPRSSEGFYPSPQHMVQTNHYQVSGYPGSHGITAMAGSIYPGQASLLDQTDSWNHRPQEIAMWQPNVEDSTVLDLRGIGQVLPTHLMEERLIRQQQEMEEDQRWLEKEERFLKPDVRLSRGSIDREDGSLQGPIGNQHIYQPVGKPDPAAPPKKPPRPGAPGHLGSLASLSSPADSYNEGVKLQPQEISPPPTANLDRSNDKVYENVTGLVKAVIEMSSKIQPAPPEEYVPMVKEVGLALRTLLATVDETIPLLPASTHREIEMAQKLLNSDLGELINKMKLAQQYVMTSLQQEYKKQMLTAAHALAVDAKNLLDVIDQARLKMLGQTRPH
Fibroblast growth factor 2 (Homo sapiens), sequence (P09038 whole entry, looked up): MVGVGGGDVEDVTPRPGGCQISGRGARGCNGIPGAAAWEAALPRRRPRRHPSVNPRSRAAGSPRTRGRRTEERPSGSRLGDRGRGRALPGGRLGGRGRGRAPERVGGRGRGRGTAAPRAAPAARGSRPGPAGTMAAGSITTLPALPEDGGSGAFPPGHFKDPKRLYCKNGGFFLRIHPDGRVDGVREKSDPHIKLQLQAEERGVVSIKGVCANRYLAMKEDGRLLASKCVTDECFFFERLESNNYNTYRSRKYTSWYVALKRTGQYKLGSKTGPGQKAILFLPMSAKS
Albumin (Bos taurus), sequence (P02769 whole entry, looked up): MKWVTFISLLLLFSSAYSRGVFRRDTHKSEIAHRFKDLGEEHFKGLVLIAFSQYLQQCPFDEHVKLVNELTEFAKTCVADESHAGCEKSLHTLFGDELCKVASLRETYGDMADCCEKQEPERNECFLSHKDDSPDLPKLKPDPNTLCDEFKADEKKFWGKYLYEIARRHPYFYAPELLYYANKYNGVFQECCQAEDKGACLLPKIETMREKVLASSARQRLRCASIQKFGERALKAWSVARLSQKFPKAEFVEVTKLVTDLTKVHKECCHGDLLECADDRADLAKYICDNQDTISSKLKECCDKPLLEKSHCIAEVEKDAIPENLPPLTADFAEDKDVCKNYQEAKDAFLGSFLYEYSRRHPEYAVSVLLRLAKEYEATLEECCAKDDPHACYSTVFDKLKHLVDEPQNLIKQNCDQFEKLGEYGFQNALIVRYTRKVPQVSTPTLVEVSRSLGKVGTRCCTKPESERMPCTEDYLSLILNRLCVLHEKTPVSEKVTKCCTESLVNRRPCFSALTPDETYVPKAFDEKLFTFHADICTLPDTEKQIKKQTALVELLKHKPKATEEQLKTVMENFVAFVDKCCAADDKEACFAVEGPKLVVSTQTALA
Concanavalin-A (Canavalia ensiformis), sequence (P02866 whole entry, looked up): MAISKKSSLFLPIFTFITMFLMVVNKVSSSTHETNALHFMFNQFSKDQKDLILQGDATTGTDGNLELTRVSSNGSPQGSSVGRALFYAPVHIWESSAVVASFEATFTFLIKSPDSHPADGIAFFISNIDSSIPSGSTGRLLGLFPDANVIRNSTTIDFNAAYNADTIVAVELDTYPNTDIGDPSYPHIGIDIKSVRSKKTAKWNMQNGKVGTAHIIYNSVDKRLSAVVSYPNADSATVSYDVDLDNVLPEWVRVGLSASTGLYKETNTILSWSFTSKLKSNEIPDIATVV

Regarding `CCN(CC)c1ccc(N2CC=CC34O[C@@H]5/C=C\CCCOC(=O)C5[C@H]3C(=O)N(CCCO)[C@@H]4C2=O)cc1` (stereo not given in full), the composite z-score in the experiment with Albumin (Bos taurus) was -1.05; in [2], -0.373; in experiment [3], -0.104; in [4], 0.935; in experiment [5], 3.01; in [6] it was 2.3. The composite z-score in the experiment with Sam68 (KHDRBS1) was 0.244; in [7] it was -1.83; in experiment [8] it was -0.77; in [9] it was 1.54; in experiment [10] it was -0.231; in experiment [11], -0.426. The composite z-score in experiment [12] was -0.928; in experiment [13], -1.05; in [14], -0.942; in the experiment on Lefty1 it was -0.5; in [16] it was -0.137. Besides, the composite Z-score in experiment [1] was 0.895 (inactive). The z-score in [15] is 0.614; in experiment [17], -0.826 (inactive).

Take `COc1ccc([Si](C)(C)[C@H]2[C@H](CC(=O)N(CCO)Cc3ccccc3)O[C@@]3(C(=O)N(Cc4cccc(N5C(=O)c6cccc7cccc5c67)c4)c4ccccc43)[C@@H]2C)cc1`: the composite z-score with Albumin (Bos taurus) was 0.375; in experiment [2] it was -0.0821; in experiment [3], -0.154; in experiment [4], 0.519; in experiment [5], 0.934; in experiment [6], 0.228. The composite z-score in the experiment with Sam68 (KHDRBS1) is 0.75; in [7], -0.108; in [8] it was 1.09; in experiment [9] it was 1.07; in experiment [10], 1.09; in [11], 0.324. Further, the composite z-score in experiment [12] amounted to 0.281; in experiment [13], 0.76; in experiment [14], 1.27; in the experiment on Lefty1, 0.834; in experiment [16], 0.862. In [1], the composite Z-score was -0.025 (inactive). Further, the z-score in experiment [15] was -0.203; in experiment [17], -1.19 (inactive).

Take `Cc1ccc(S(=O)(=O)N2CC(C(=O)O)=CCC2c2ccccc2)cc1` (stereo not given): the composite z-score with Albumin (Bos taurus) is 0.465; in experiment [2] it was -0.287; in [3], -0.106; in [4], 0.881; in experiment [5], 1.21; in [6] it was 0.671. In addition, the composite z-score in the experiment with Sam68 (KHDRBS1) was 0.503; in [7], -1.74; in [8] it was 0.0782; in experiment [9], -0.67; in experiment [10], -0.2; in [11], 0.223. Also, the composite z-score in experiment [12] was -0.275; in experiment [13], -1.22; in experiment [14], -1.14; with Lefty1, -0.946; in [16], 0.0972. Also, the composite Z-score in [1] was 0.0578 (inactive). Besides, the z-score in experiment [15] is -1.33; in experiment [17], 1.52 (inactive).

Turning to `O=[N+]([O-])c1ccc(C[n+]2ccc(CCCO)cc2)o1`, the composite z-score was 0.766 with Albumin (Bos taurus); 0.277 in [2]; 0.0655 in experiment [3]; 0.82 in [4]; 1.82 in experiment [5]; 0.313 in experiment [6]. The composite z-score with Sam68 (KHDRBS1) was 0.916; in [7] it was 0.793; in experiment [8], 1.09; in [9] it was -0.0383; in [10], 1.07; in experiment [11], 1.08. Also, the composite z-score in [12] amounted to 0.752; in experiment [13], 1.4; in experiment [14], 1.77; in the experiment with Lefty1, 0.73; in experiment [16], 0.226. In [1], the composite Z-score is -0.138 (inactive). Besides, the z-score is -0.506 in [15] and -0.868 (inactive) in [17].

In the case of `CC(C)C[C@@H]1NC(=O)[C@@H]2C[C@H](C(=O)NCCCCN(C)C)[C@H](c3ccc(O)cc3)N2C1=O`, the composite z-score is -0.0836 with Albumin (Bos taurus); -0.236 in experiment [2]; -0.124 in [3]; 0.335 in experiment [4]; 0.732 in experiment [5]; 0.148 in [6]. Further, the composite z-score with Sam68 (KHDRBS1) was 0.225; in experiment [7], -0.631; in [8] it was -0.0663; in experiment [9], 2.74; in [10] it was -0.494; in experiment [11], -0.462. The composite z-score in experiment [12] was -0.838; in [13], -0.21; in [14], -0.0947; with Lefty1 it was -0.477; in [16], -0.153. Also, the composite Z-score in experiment [1] is 0.0699 (inactive). The results for the z-score in experiment [15] and in experiment [17] were -0.273 and 0.36 (inactive), respectively.
